Rows were chosen to be rich in hits. Some 32% of all compounds tested hit in one or more screens of this group.
PostGolgi ctrl: growth inhibition of yeast control strain, primary screen, counter-screen for post-Golgi transport modulator project | efflux-deficient yeast background strain, growth absorbance A615, 16 h | inhibition, % at 10 µM | 98,000 tested, 5% active
CYP2C19 activ: human CYP2C19 activators, primary screen, biochemical, luminescence | Cytochrome P450 2C19 (Homo sapiens), P33261 | recombinant CYP2C19, luciferin-H EGE luminescence; hits give high values; 0 = fully inhibited enzyme, 1 = untreated enzyme | activation factor at 5 µM | 96,000 tested, under 10 active | AID 1025, 2008;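 active = activation factor of at least 2 at 5 µM in the primary screen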
CYP2C9 inh: blockers of cytochrome P450 2C9 activity – biochemical, luminescence, ADME assay, primary screen; inhibition, % at 5 µM; P11712; CYP2C9 Supersomes, luciferin-H conversion; 96,000 tested, 20% active; AID 777, 2007;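 active = blocking of liver enzyme CYP2C9 beyond about 50% at 5 µM, limit read from the data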
Target sequence (P11712 whole entry, looked up): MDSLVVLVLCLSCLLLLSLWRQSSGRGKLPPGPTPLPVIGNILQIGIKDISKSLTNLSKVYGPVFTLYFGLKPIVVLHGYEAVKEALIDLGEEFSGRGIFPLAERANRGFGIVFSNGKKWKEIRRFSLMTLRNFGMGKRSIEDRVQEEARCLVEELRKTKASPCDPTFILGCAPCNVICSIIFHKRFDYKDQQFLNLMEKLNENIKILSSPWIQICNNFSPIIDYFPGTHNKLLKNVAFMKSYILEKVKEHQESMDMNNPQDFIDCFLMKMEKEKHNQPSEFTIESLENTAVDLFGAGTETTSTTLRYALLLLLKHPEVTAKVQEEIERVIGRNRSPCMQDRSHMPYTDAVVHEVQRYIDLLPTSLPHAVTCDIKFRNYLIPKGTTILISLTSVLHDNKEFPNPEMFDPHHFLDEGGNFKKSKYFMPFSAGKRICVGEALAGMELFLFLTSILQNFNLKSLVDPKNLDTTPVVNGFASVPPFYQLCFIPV
CYP2C9 activ: human CYP2C9 activators, primary screen, biochemical, luminescence. Cytochrome P450 2C9 (Homo sapiens), P11712. activation factor at 5 µM. 96,000 tested, 1.4% active. recombinant CYP2C9, luciferin-H conversion; hits give high values; factor 1 = untreated enzyme, 0 = blocked;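 active = activation factor of 2 or more for CYP2C9 at a 5 µM dose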
CYP2C19 inhib: blockers of cytochrome P450 2C19 activity – biochemical, luminescence, ADME assay, primary screen; CYP2C19 Supersomes, luciferin-H EGE luminescence, 30 min; 96,000 tested, 21% active; inhibition, % at 5 µM;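 active = CYP2C19 inhibition above a set limit at 5 µM in the primary screen, cut at about 50% in these data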
PostGolgi yeast: phenotypic screen on post-Golgi transport, primary screen; 98,000 tested, 0.9% active; post-Golgi transport phenotypic cell assay; inhibition, % at 10 µM; AID 739, 2007;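 note: yeast cells grown in 1536-well plates; yeast grown about 18 h at 30C before absorbance read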
Numbers stand for hits; . = inactive; / = no result given. Cut-off read from the data, not from the text of the source, unless noted: active = inhibition above about 30%; inactive = the rest.

SMILES | PostGolgi ctrl | CYP2C19 activ | CYP2C9 inh | CYP2C9 activ | CYP2C19 inhib | PostGolgi yeast
CCOC(=O)N1CCC(NC(=O)Cn2c3c(c(-c4ccccc4Cl)cc2=O)CCC3)CC1 | . | . | 54.0 | . | . | .
Cc1ccc2[nH]c(=O)c(C(c3nnnn3CC3CCCO3)N3CCc4ccccc4C3)cc2c1 (stereo not given) | . | . | . | . | . | .
COc1ccccc1CN1C(=O)C2CC=CCC2C1=O (stereo not given) | . | . | . | . | . | .
COc1ccccc1C(=O)N1CCN(c2cccc(C(F)(F)F)c2)CC1 | . | . | 68.2 | . | 92.4 | .
CC(C)CCOP(=O)(c1ccc(N(C)C)cc1)C(O)c1ccccn1 (stereo not given) | . | . | . | . | 80 | .
O=C(CN(C(=O)c1ccc2c(c1)OCCO2)c1ccccc1)NCC1CCCO1 (stereo not given) | . | . | 66 | . | . | .
CCOC(=O)C1=C(Cn2ccc(C(F)(F)F)n2)NC(=O)NC1c1ccc2c(c1)OCO2 (stereo not given) | . | . | 65.3 | . | 72.1 | .
Cc1cc(NC(=O)CCCSc2nc(-c3ccco3)cc(C(F)(F)F)n2)no1 | . | . | . | . | . | .
CCOC(=O)CSC1=C(C#N)C(c2ccco2)C(C(=O)Nc2cccc(C(F)(F)F)c2)=C(C)N1 (stereo not given) | 97 | . | 82 | . | 78 | .
Cn1nnnc1SCc1nc2ccccc2[nH]1 | . | . | . | . | . | .
CCn1c(NC(=O)c2cccs2)nc2ccccc21 | . | . | . | . | . | .
COc1cc(C2c3sc(=O)[nH]c3SC3C4CCC(C4)C23)ccc1O (stereo not given) | . | . | 53 | . | 51 | .
COC(=O)CC(=O)CSc1nc2c(cc1C#N)CCCCC2 | . | . | 76 | . | 62 | .
Cc1cccc(-c2nc(C#N)c(NC3CCCCC3)o2)c1 | . | . | . | . | . | .
O=C(CCN1C(=O)c2ccccc2C1=O)Nc1cccc(S(=O)(=O)N2CCCCC2)c1 | . | . | 92 | . | 81 | .
COc1ccc(S(=O)(=O)N[C@@H](Cc2ccc(Cl)cc2)C(=O)N2CC[C@@]3(O)CCCC[C@H]3C2)cc1 | . | . | . | . | . | .
Cc1noc(C)c1S(=O)(=O)NCc1ccc2c(c1)OCO2 | . | . | 98 | . | 93 | .
O=C(Nc1ccccc1N1CCN(C(=O)c2ccccc2)CC1)c1cc(Br)ccc1Cl | 30.9 | . | 81.8 | . | 71.3 | .
Cn1nnnc1SCc1ccccc1F | . | . | . | . | . | .
O=C1CC(C(=O)Nc2ccccc2)C2(CCCCC2)O1 (stereo not given) | . | . | . | . | . | .
O=C(C1CC1)N(CCN(C(=O)C1CC1)c1ccccc1)c1ccccc1 | . | . | . | . | . | .
CCOC(=O)c1ccccc1NC1c2ccccc2C(=O)N1c1cc(C)ccn1 (stereo not given) | 55 | . | 83 | . | 96 | .
O=c1c2ccccc2nc(-c2ccco2)n1CCCn1ccnc1 | . | . | 65 | . | 69 | .
C#CC(CO)N(CCN(Cc1ccccc1)C(C#C)CO)Cc1ccccc1 (stereo not given) | . | . | 95 | . | 100 | .
CC(C)(C)CC(=O)Nc1ccc(Nc2ccccc2)cc1 | . | . | . | . | . | .
Cc1cc(C)c(S(=O)(=O)N2CCN(c3ccc([N+](=O)[O-])c(NCc4ccco4)c3)CC2)c(C)c1 | . | . | 53.3 | . | . | .
Nc1nc2nc(SCC(=O)N3CCCc4ccccc43)[nH]c2c(=O)[nH]1 | . | . | . | . | . | .
CCN(CCCNC(=O)c1[nH]c(C)c(C(C)=O)c1C)c1ccccc1 | . | . | . | . | . | .
c1ccc(Cc2nn3c(C4COc5ccccc5O4)nnc3s2)cc1 (stereo not given) | . | . | 55 | . | 54 | .
Cc1sc2nc(SCC(=O)NCc3ccco3)n(C)c(=O)c2c1C | . | . | . | . | . | .

Bioassay records (PubChem BioAssay)
